Measured values from PubChem BioAssay AID1159580 (chemical genetic matrix, 2015).
Several values for one entry are separate records, joined by “and”; a condition that tells them apart may be missing. Equal entries are not always repeated. Among all 5,500 compounds or so, about 2,000 (36%) were called active. About 18% were inconclusive and are not listed. No stated cut-off is given here; in the data, active means normalized growth mostly below about 0.91 (no sharp cut-off); inconclusive means no clear call, values can overlap the other calls; inactive means mostly above about 0.92. The list shows a part of the results.

Assay: chemical genetic growth profiling, strain panel (AID 1159580);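 further: tested at 20 µM; growth read once vehicle control cultures reached saturation at 30 °C; 1 = growth at the plate median or of vehicle wells; lower values mean less growth of the strain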
Conditions: S. cerevisiae deletion strains, growth OD

Measured: normalized growth

Oc1cccc(O)c1
inactive: locus YAL013W, strain DEP1, hits give low values 1.01 | locus YAL021C, strain ccr4, hits give low values 0.951 | locus YAL026C, strain drs2, hits give low values 0.966 | locus YAL030W, strain snc1, hits give low values 0.981 | locus YBL061C, strain skt5, hits give low values 0.981 | locus YBR009C, strain hhf1, hits give low values 0.981 | locus YBR021W, strain FUR4, hits give low values 1.02 | locus YBR023C, strain chs3, hits give low values 0.975 | locus YBR171W, strain sec66, hits give low values 0.983 | locus YBR229C, strain ROT2, hits give low values 1.01 | locus YBR231C, strain swc5, hits give low values 0.99 | locus YBR279W, strain paf1, hits give low values 1 | locus YCL011C, strain gbp2, hits give low values 0.938 | locus YCL016C, strain dcc1, hits give low values 0.956 | locus YCL029C, strain bik1, hits give low values 0.987 | locus YCL061C, strain MRC1, hits give low values 0.95 | locus YCL069W, strain vba3, hits give low values 0.978 | locus YCR088W, strain abp1, hits give low values 0.981 | locus YDL005C, strain med2, hits give low values 0.977 | locus YDL035C, strain GPR1, hits give low values 1.01 | locus YDL040C, strain nat1, hits give low values 0.99 | locus YDL074C, strain BRE1, hits give low values 1.01 | locus YDL101C, strain DUN1, hits give low values 1 | locus YDL134C, strain PPH21, hits give low values 0.999 | locus YDL185W, strain tfp1, hits give low values 0.974 | locus YDL192W, strain arf1, hits give low values 0.987 | locus YDR001C, strain nth1, hits give low values 0.957 | locus YDR069C, strain doa4, hits give low values 0.976 | locus YDR101C, strain arx1, hits give low values 0.981 | locus YDR137W, strain rgp1, hits give low values 0.942 | locus YDR150W, strain NUM1, hits give low values 1.01 | locus YDR159W, strain sac3, hits give low values 0.953 | locus YDR162C, strain NBP2, hits give low values 1 | locus YDR195W, strain ref2 0.993 | locus YDR297W, strain sur2, hits give low values 0.989 | locus YDR318W, strain mcm21, hits give low values 0.985 | locus YDR334W, strain swr1, hits give low values 0.969 | locus YDR335W, strain msn5, hits give low values 0.983 | locus YDR388W, hits give low values 0.986 | locus YDR392W, strain spt3, hits give low values 0.872 | locus YDR502C, strain sam2, hits give low values 0.984 | locus YEL003W, strain gim4, hits give low values 0.985 | locus YEL037C, strain rad23, hits give low values 0.977 | locus YEL061C, strain CIN8 (second series), hits give low values 0.972 | locus YEL061C, strain CIN8, hits give low values 1 | locus YER015W, strain faa2, hits give low values 0.981 | locus YER016W, strain bim1, hits give low values 0.982 | locus YER110C, hits give low values 0.984 | locus YER111C, strain swi4, hits give low values 0.981 | locus YER155C, strain BEM2 (second series), hits give low values 0.973 | locus YER155C, strain BEM2, hits give low values 1 | locus YER167W, strain BCK2, hits give low values 1.01 | locus YFR010W, strain ubp6, hits give low values 0.966 | locus YGL078C, strain dbp3, hits give low values 0.987 | locus YGL086W, strain mad1, hits give low values 0.994 | locus YGL167C, strain pmr1, hits give low values 0.984 | locus YGL173C, strain kem1, hits give low values 0.996 | locus YGL227W, strain vid30, hits give low values 0.981 | locus YGL240W, strain doc1, hits give low values 1.01 | locus YGL248W, strain PDE1, hits give low values 1.01 | locus YGL253W, strain hxk2, hits give low values 0.962 | locus YGR135W, strain pre9, hits give low values 0.986 | locus YGR252W, strain gcn5, hits give low values 0.974 | locus YHR013C, strain ard1, hits give low values 0.947 | locus YHR027C, strain rpn1, hits give low values 0.985 | locus YHR030C, strain SLT2, hits give low values 1.01 and 1.03 | locus YHR079C, strain IRE1 (second series), hits give low values 0.987 | locus YHR079C, strain IRE1, hits give low values 1.05 | locus YHR094C, strain hxt1, hits give low values 0.993 | locus YHR129C, strain ARP1, hits give low values 1.02 | locus YHR142W, strain chs7, hits give low values 0.954 | locus YHR200W, strain rpn10, hits give low values 0.987 | locus YIL066C, strain RNR3, hits give low values 0.999 | locus YIL073C, strain SPO22, hits give low values 0.993 | locus YIL125W, strain kgd1, hits give low values 0.986 | locus YIR030C, strain dcg1, hits give low values 0.991 | locus YJL092W, strain hpr5, hits give low values 0.963 | locus YJL095W, strain BCK1 (second series), hits give low values 0.987 | locus YJL095W, strain BCK1, hits give low values 1.02 and 0.997 | locus YJL115W, strain asf1, hits give low values 0.978 | locus YJL129C, strain trk1, hits give low values 0.974 | locus YJL134W, strain LCB3, hits give low values 1.01 | locus YJL154C, strain vps35, hits give low values 0.977 | locus YJL164C, strain tpk1, hits give low values 0.947 | locus YJL166W, strain qcr8, hits give low values 1 | locus YJL168C, strain set2, hits give low values 0.988 | locus YJL187C, strain SWE1 (second series), hits give low values 1.01 | locus YJL187C, strain SWE1, hits give low values 0.989 | locus YJR043C, strain POL32, hits give low values 1.01
